Data: PubChem BioAssay AID463173 (ICCB-Longwood Screening Facility, Harvard Medical School, 2010)
The campaign covered roughly 52,000 compounds. About 1,700 (3.3%) were called active. For the sample, actives were picked, then their nearest neighbours and some compounds at random. Unmarked numbers belong to inactive results. No stated cut-off is given here; in the data, active means survival mostly below about 52% (no sharp cut-off); inactive means mostly above about 56%.

Each compound was assayed on Wild type (assay: S. aureus survival, RN4220 and DeltatarO strains – OD600, teichoic acid synthesis inhibitors, primary screen (AID 463173)). Settings: S. aureus RN4220 wild type/DeltatarO growth, OD600, 18 h, stronger effect = lower value, screened at 18.75 µg/mL (by protocol).

**Q.** For `CCOC(=O)C1CCC(CN(Cc2ccc(Cl)cc2)S(=O)(=O)c2cccc(Cl)c2C)CC1` (configuration not stated), which survival is on record?
**A.** Its survival is 82%.

**Q.** For `Cc1cc(C)c(NC(=O)c2cc(C)nc3c2c(C)nn3-c2cccc(F)c2)c(C)c1`, which survival is on record?
**A.** The survival was 83%.

**Q.** `COc1ccc(-c2nc(-c3ccccc3)c(-c3ccc(F)cc3)[nH]2)c(OC)c1C` was tested. Which survival did it give?
**A.** The survival was 15% (active).

**Q.** How did the survival turn out when `CCOC(=O)Cn1cnc2c(cnn2-c2ccc(C)c(C)c2)c1=O` was run?
**A.** Its survival is 72%.

**Q.** For `CCOC(=O)c1cnc2ccccc2c1NCCc1ccc(OC)c(OC)c1`, which survival is on record?
**A.** The survival was 53%.

**Q.** How did the survival turn out when `O=C(c1cc2ccccc2oc1=O)N1CCCCCC1` was run?
**A.** Its survival is 88%.

**Q.** `CCOc1ccccc1NC(=O)Cn1c(=O)ccc2cc(S(=O)(=O)N3CCC(C)CC3)ccc21` was tested. Which survival did it give?
**A.** The survival was 65%.

**Q.** With `O=C(c1nc(-c2ccc(Cl)cc2)n2c1CCCCC2)N1CCN(c2ccccc2F)CC1` as the compound, how does the survival read?
**A.** The survival was 68%.

**Q.** With `COCCn1c(SCC(=O)c2c(C)[nH]c3ccccc23)nc2cc(C(=O)NC(C)C)ccc2c1=O` as the compound, how does the survival read?
**A.** The survival was 74%.

**Q.** `C=CCc1ccccc1OCCSc1nc(-c2ccccc2F)nc2cc(=O)[nH]n12` was tested. Which survival did it give?
**A.** The survival was 80%.

**Q.** `Cc1cc(S(=O)(=O)Nc2cc3c(cc2N2CCOCC2)n(C)c(=O)n3C)ccc1F` was tested. Which survival did it give?
**A.** The survival was 82%.

**Q.** With `CCc1ccc(S(=O)(=O)Nc2cc3c(cc2C)n(C)c(=O)c(=O)n3C)cc1` as the compound, how does the survival read?
**A.** Its survival is 57%.

**Q.** Which survival does the source give for `Cc1ccc(CNC(=O)CCSCc2ccccc2F)cc1` here?
**A.** The survival was 74%.

**Q.** How did the survival turn out when `CCCCNc1nc2ccccc2c2nc(-c3ccccc3)nn12` was run?
**A.** The survival was -1% (active).

**Q.** How did the survival turn out when `Cc1cccc(-c2nc3c4ccccc4nc(NCc4ccc(Cl)cc4)n3n2)c1` was run?
**A.** Its survival is 47%.

**Q.** For `Cc1cc(Nc2ccccc2Cl)n2nc(-c3ccco3)nc2n1`, which survival is on record?
**A.** Its survival is 78%.

**Q.** For `CC(=O)c1ccc(NC(=O)CCn2nc(C)c(S(=O)(=O)N3CCC(C)CC3)c2C)cc1`, which survival is on record?
**A.** Its survival is -6% (active).

**Q.** How did the survival turn out when `COc1ccc(C2CC(=O)N(Cc3ccc(F)cc3)c3ccccc3S2)cc1` (configuration not stated) was run?
**A.** The survival was 30%.

**Q.** How did the survival turn out when `COc1cccc(NC(=O)Cn2c(=O)n(CCc3cccc(C)c3)c(=O)c3ccccc32)c1` was run?
**A.** The survival was 82%.

**Q.** With `Cc1ccc(Nc2c(-c3ccc(C)s3)nc3ccccn23)cc1` as the compound, how does the survival read?
**A.** Its survival is 31%.

**Q.** With `Cc1cccc(C)c1Nc1c(-c2ccccc2F)nc2cccc(C)n12` as the compound, how does the survival read?
**A.** The survival was 7% (active).

**Q.** With `Cc1ccc(C)c(CSc2nc3ccncc3n2Cc2nc(-c3ccccc3Cl)oc2C)c1` as the compound, how does the survival read?
**A.** Its survival is 61%.

**Q.** How did the survival turn out when `Nc1cccc2c1C(=O)N(CC(=O)O)C2=O` was run?
**A.** Its survival is 104%.

**Q.** `CCOC(=O)c1cccc(Nc2cc(-c3ccccc3)ncn2)c1` was tested. Which survival did it give?
**A.** The survival was 40%.

**Q.** With `CCOC(=O)Cc1ccc(NC(=O)N(C(C)C)C2CCN(C(C)=O)CC2)cc1` as the compound, how does the survival read?
**A.** The survival was 85%.

**Q.** With `CC(C)CCNC(=O)c1ccc2c(c1)N(Cc1cccc(Cl)c1)C(=O)c1ccccc1S2` as the compound, how does the survival read?
**A.** Its survival is 70%.

**Q.** `CC(C)(C)OC(=O)N1CCC(c2c(C(=O)NCCN3CCOCC3)cnn2-c2ccccc2)CC1` was tested. Which survival did it give?
**A.** The survival was 64%.

**Q.** With `O=C(NCc1ccccc1)c1ccc2nc(CCc3ccccc3)oc2c1` as the compound, how does the survival read?
**A.** Its survival is -3% (active).

**Q.** How did the survival turn out when `CCOC(=O)c1ccc(N2CCN(c3cccc(Cl)c3)CC2)c(NC(=O)Nc2ccc(Cl)cc2)c1` was run?
**A.** The survival was 76%.

**Q.** `Cc1cc(C)cc(NC(=O)c2ccc3c(c2)nnn3C2CCCC2)c1` was tested. Which survival did it give?
**A.** The survival was 121%.

**Q.** Which survival does the source give for `Cc1nc2nc(SCC(=O)NCCc3ccc(Cl)cc3)nn2c(C)c1Cc1ccccc1` here?
**A.** The survival was 56%.

**Q.** For `CCn1c(O)c(C=Nc2cccc(O)c2)sc1=S`, which survival is on record?
**A.** Its survival is 115%.

**Q.** For `Cc1ccc(S(=O)(=O)N2CCN(Cc3ccccc3Cl)CC2)cc1`, which survival is on record?
**A.** The survival was 19% (active).

**Q.** With `COc1cc(NC(=O)N2c3ccccc3Sc3ccccc32)cc(OC)c1` as the compound, how does the survival read?
**A.** The survival was 65%.

**Q.** Which survival does the source give for `O=C(CCN1CCCCC1)c1ccccc1` here?
**A.** The survival was 92%.

**Q.** `CCCn1c(N2CCN(CC(=O)Nc3ccc(Cl)cc3)CC2)nc2ccccc21` was tested. Which survival did it give?
**A.** The survival was 118%.

**Q.** `Cc1ccc(-n2c(=O)[nH]c3cc(C(=O)NCCc4ccccc4)ccc3c2=O)cc1` was tested. Which survival did it give?
**A.** Its survival is 85%.

**Q.** With `CCC(C)NC(=O)c1cc2cc(S(=O)(=O)N3CCCCC3)ccc2n1C` (configuration not stated) as the compound, how does the survival read?
**A.** Its survival is 14% (active).

**Q.** How did the survival turn out when `Cc1ccc(C(=O)ON=C2CCN(C)CC2)cc1` was run?
**A.** Its survival is 108%.

**Q.** How did the survival turn out when `O=C(CSc1ccccc1)N1CCc2c([nH]c3ccccc23)C1c1ccc(Cl)cc1` (configuration not stated) was run?
**A.** Its survival is 64%.

**Q.** Which survival does the source give for `CCC(CC)c1nn2c(=O)cc(COc3ccc(NC(=O)c4ccc(Cl)cc4)cc3)nc2s1` here?
**A.** The survival was 86%.

**Q.** Which survival does the source give for `COc1cccc(N2CCN(C(=O)c3c4c(nc5ccccc35)C(=O)N(C3CCCCC3)C4)CC2)c1` here?
**A.** Its survival is 88%.

**Q.** How did the survival turn out when `O=C(Cn1c(=O)nc(-c2ccccc2)c2ccccc21)NCCCc1ccccc1` was run?
**A.** The survival was 60%.

**Q.** For `Cn1c(Cc2cccs2)nnc1SCC(=O)N1CCCc2ccccc21`, which survival is on record?
**A.** The survival was 109%.

**Q.** With `Cc1ccc(CCNC(=O)CCSCc2ccc(Cl)cc2)cc1` as the compound, how does the survival read?
**A.** The survival was 72%.

**Q.** How did the survival turn out when `Cc1ccc(Nc2nc3nonc3nc2Nc2cccc(C(F)(F)F)c2)cc1Cl` was run?
**A.** Its survival is 0% (active).

**Q.** `OC(c1ccccc1)c1nc2ccccc2n1Cc1c(F)cccc1Cl` (configuration not stated) was tested. Which survival did it give?
**A.** Its survival is 82%.

**Q.** How did the survival turn out when `Cc1ccccc1Nc1c(-c2cccnc2)nc2ccc(Cl)cn12` was run?
**A.** The survival was 81%.

**Q.** `COC(=O)CSc1ncc2c(n1)-c1ccccc1N(Cc1cccc(F)c1)S2(=O)=O` was tested. Which survival did it give?
**A.** The survival was 70%.

**Q.** `Cc1nc2c(-c3ccccc3)c(C)[nH]n2c(=O)c1Cc1ccc(Br)cc1` was tested. Which survival did it give?
**A.** Its survival is -5% (active).

**Q.** Which survival does the source give for `COc1ccc(O)c(-c2cn[nH]c2-c2cccs2)c1` here?
**A.** Its survival is 105%.

**Q.** How did the survival turn out when `Cc1ccc2c(c1)sc1nc(=O)n(-c3ccc(Cl)cc3)c(=O)n12` was run?
**A.** The survival was 77%.

**Q.** How did the survival turn out when `COc1ccc(OC)c(-c2cc(C(=O)Nc3ccc(C)c(C)c3)no2)c1` was run?
**A.** Its survival is -9% (active).

**Q.** For `Cc1c(C(=O)NCc2ccc(F)cc2)oc2ccc(S(=O)(=O)N3CCCCC3)cc12`, which survival is on record?
**A.** The survival was 84%.

**Q.** With `CCCOc1ccc(CNC(=O)c2ccc(-n3c(C)cc4c3CCC(C)C4)cc2)cc1` (configuration not stated) as the compound, how does the survival read?
**A.** Its survival is 113%.

**Q.** `Cc1ccc(OCc2nnc(-c3ccccc3)o2)cc1` was tested. Which survival did it give?
**A.** The survival was 77%.

**Q.** For `Cc1cccc(NC(=O)c2sc3cccc(Cl)c3c2Cl)c1`, which survival is on record?
**A.** The survival was 6% (active).
